Test results published in PubChem BioAssay AID588342 (National Center for Advancing Translational Sciences (NCATS), 2011).
In all, about 360,000 compounds went through this assay and about 25,000 (6.9%) were called active. A call without a number means that no potency is given here. Not shown: some 9% with an inconclusive outcome. Calls follow the shape of the dose curve; as a rule, active = well fitted inhibition curve with a large enough effect; inconclusive = small, poorly fitted or top-dose-only effect; inactive = flat fitted curve, though single readings scatter. Many of the other results were omitted from the sample, so actives are more common in it than they were.

These molecules were tested against Luciferin 4-monooxygenase (Photinus pyralis) (UniProt P08659) (assay: qHTS profiling assay for firefly luciferase inhibitor/activator using purifed enzyme and Km concentrations of substrates (counterscreen for miR-21 project)). Details: purified FLuc, luminescence inhibition; series mostly up to 57.5 µM.
Sequence of Luciferin 4-monooxygenase (Photinus pyralis) (P08659 whole entry, looked up): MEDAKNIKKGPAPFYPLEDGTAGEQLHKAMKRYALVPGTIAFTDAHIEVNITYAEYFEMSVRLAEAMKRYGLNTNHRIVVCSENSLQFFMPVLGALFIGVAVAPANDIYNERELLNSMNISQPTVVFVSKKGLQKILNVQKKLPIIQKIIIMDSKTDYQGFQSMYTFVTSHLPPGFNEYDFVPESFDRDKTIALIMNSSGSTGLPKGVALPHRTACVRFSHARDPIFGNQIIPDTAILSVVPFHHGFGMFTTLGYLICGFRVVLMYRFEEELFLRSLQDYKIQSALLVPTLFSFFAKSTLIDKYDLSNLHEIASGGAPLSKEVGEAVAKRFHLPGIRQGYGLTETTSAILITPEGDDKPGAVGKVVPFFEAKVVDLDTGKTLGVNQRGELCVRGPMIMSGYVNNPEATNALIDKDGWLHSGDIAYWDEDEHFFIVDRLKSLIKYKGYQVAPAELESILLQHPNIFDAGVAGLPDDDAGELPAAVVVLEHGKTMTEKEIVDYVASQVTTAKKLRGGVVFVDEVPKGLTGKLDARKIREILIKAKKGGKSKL
Method in brief: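 Purified P. pyralis luciferase (10nM final) with 10uM D-luciferin and 10uM ATP (Km levels) in 50mM Tris acetate pH 7.5, 10mM Mg acetate, 0.01% Tween-20, 0.05% BSA; qHTS 6-point titration, ~60 µM downward; luminescence read.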
Also: nearly all actives have a fitted effect of over 55% in size.
Potency is read from the fitted curve at half-maximal effect.

SMILES | Potency
Cc1nn(-c2ccccc2)c(C)c1/C=N/NC(=O)CSc1nc2ccccc2c(=O)n1-c1ccccc1 | inactive
O=C(CSC(=S)N1CCOCC1)c1cc(Br)cc(Br)c1O | inactive
COC(=O)c1ccc(CNC(=O)c2ccc3oc(C(C)C)nc3c2)cc1 | 13.5 µM (active)
COc1ccc(CCN(Cc2cc3cccc(C)c3[nH]c2=O)C(=O)N2CCCC2)cc1OC | inactive
Cc1cc2nc(-c3ccc(NC(=O)c4cc5ccccc5o4)cc3)oc2cc1C | 23.9 µM (active)
COc1ccc(Nc2nc(-c3cccnc3)nc3ccccc23)cn1 | inactive
CCOC(=O)N1CCN(Cc2nc3cc(NC(=O)CC)ccc3n2CC)CC1 | inactive
Cc1cccnc1CCNC(=O)C1CCC(=O)N(Cc2cccc(F)c2)C1 (stereo unspecified) | inactive
CN(c1ccccc1)S(=O)(=O)c1ccc(Cl)c(C(=O)NCCc2c[nH]c3ccccc23)c1 | inactive
O=C(NC(=S)Nc1cccc(-c2ccc(CO)o2)c1)c1cccs1 | 19 µM (active)
CC(C)(C)OC(=O)N1CCC(c2c(C(=O)N3CCN(c4cccc(Cl)c4)CC3)cnn2-c2cccc(Cl)c2)CC1 | inactive
O=C(Cn1c(-c2cccs2)cc2ccccc21)NCCc1ccc(Cl)cc1 | inactive
Cn1c(N)c(C(=O)COC(=O)COc2ccc(Cl)cc2)c(=O)n(C)c1=O | inactive
COc1cc(/C=N/NC(=O)c2cc(C)n(-c3ccc(F)cc3)c2C)cc(OC)c1O | 15.1 µM (active)
CCC(=O)N1CCc2cc(Br)cc(S(=O)(=O)CCC(=O)NCCc3ccc(OC)c(OC)c3)c21 | inactive
O=C(Nc1ccncc1)c1cc2ccccc2o1 | 12 µM (active)
CC(=O)c1ccc(N2CCN(CC(=O)Nc3ccccc3N3CCOCC3)CC2)cc1 | inactive
COCCn1c(C)cc(C2=NNC(=Nc3ccc(F)cc3)SC2)c1C | 3.38 µM (active)
CC(=O)Oc1ccc(C(=O)Nc2nccs2)cc1 | 10.7 µM (active)
O=C1/C(=C/c2ccc3c(c2)OCO3)Oc2cc(OCC(=O)N3CC(O)C[C@H]3C(=O)O)ccc21 (stereo partly specified) | 0.757 µM (active)
O=C(COC(=O)c1ccco1)NCc1ccc(Cl)cc1 | inactive
CC1CCCN(c2cc3c(cc2F)c(=O)c(S(=O)(=O)c2cccc(Cl)c2)cn3Cc2ccccc2)C1 (stereo unspecified) | inactive

SMILES | Potency
COc1cc2c(=O)c(S(=O)(=O)c3ccc(C(C)C)cc3)cn(Cc3ccccc3C)c2cc1OC | inactive
CN1CCN(c2ccc(NC(=O)c3cc(Cl)c4c(c3)OCCO4)cc2)CC1 | 10.7 µM (active)
CCOc1ccc(-n2nc3ccc(NC(=O)c4ccc(OC)c(Cl)c4)cc3n2)cc1 | inactive
O=C(CCc1nc(CN2CCN(S(=O)(=O)c3ccc(F)cc3)CC2)no1)N1CCCCC1 | inactive
Cc1cc2nc(NC(=O)c3ccc(S(=O)(=O)N4CCOCC4)cc3)sc2cc1C | inactive
CCOC(=O)c1nnn(CC(=O)NC(=O)Nc2ccccc2F)c1C(=O)OCC | inactive
COc1ccc(-c2nc3ccccc3c(=O)n2CCc2ccc(O)cc2)cc1 | 21.3 µM (active)
COc1ccccc1NC(=O)CN1C(=O)c2ccccc2Sc2ccc(C(=O)N3CCCC3)cc21 | inactive
NNC(=O)c1cccc(COCC(F)(F)C(F)F)c1 | inactive
Cc1ccc(NC(=O)CCC(=O)c2ccc(Br)cc2)cc1 | inactive
Cc1ccc(NC(=O)COc2ccc(/C=N\NC(=O)c3cccnc3)cc2)cc1C | inactive
CCCC(NS(=O)(=O)c1ccc(OC)cc1)C(=O)O (stereo unspecified) | inactive
COc1ccc(F)cc1C(=O)COC(=O)c1n[nH]c(=O)c2ccccc12 | inactive
CC(C)C(=O)OCC(=O)Nc1ccc2c(c1)CCC2 | 19 µM (active)
CC(=O)Nc1cccc(NC(=O)CSc2nccn2Cc2ccc3c(c2)OCO3)c1 | inactive
CC1(C(=O)OCC(=O)Nc2ncc(Cl)cc2Cl)CC1(Cl)Cl (stereo unspecified) | inactive
CC1CCN(C(=O)c2ccc3c(=O)n4c(nc3c2)CCCCC4)CC1 | inactive
COc1cccc(C(=O)c2sc3nc(-c4ccccc4)cc(C(F)(F)F)c3c2N)c1 | inactive
Cc1cc(/C=C2\SC(=Nc3ccc(N4CCOCC4)cc3)N(C)C2=O)c(C)n1-c1cccnc1 | inactive
COc1ccccc1NC(=O)C(C)OC(=O)CC1CCCC1 (stereo unspecified) | inactive
COC(=O)c1ccccc1NC(=O)C(Cc1ccccc1)N1Cc2ccccc2C1=O (stereo unspecified) | inactive
COc1cccc(CNC(=O)C(=O)NCC(c2cccs2)S(=O)(=O)c2ccccc2)c1 (stereo unspecified) | inactive

SMILES | Potency
O=C(c1ccc(CSc2ccccc2)cc1)N1CCCCCC1 | 23.9 µM (active)
CCCOc1ccc(N/C=C/C(=O)C(C)(C)C)cc1 | 10.7 µM (active)
CSc1ncccc1C(=O)Nc1ccc(C)cn1 | inactive
C=CCNC(=O)c1ccc(C)c(Br)c1 | inactive
CC(C)(C)C(=O)OCc1nc(-c2ccc(O)c(O)c2)cs1 | 4.26 µM (active)
Cn1nnc2cc(C(=O)NCCC3=CCCCC3)ccc21 | 5.36 µM (active)
Cc1occc1C(=O)NNC(=S)NCC(C)C | inactive
Cc1nc(SCCOc2ccc(Cl)cc2)[nH]c(=O)c1Cc1ccccc1 | inactive
CN(C(=O)c1ccccn1)c1nnc(-c2ccccn2)s1 | 3.38 µM (active)
N#Cc1c(NC(=O)C2CCCO2)sc2c1CCCCC2 (stereo unspecified) | 13.5 µM (active)
CCc1nnc(SCc2c(F)cccc2Cl)c2cc3sccc3n12 | inactive
COc1ccc(-c2noc(-c3cccc(OC)c3OC)n2)cc1OC | 2.39 µM (active)
COC(=O)c1cc(NC(=O)c2nn(C)c(=O)c3ccccc23)cc(C(=O)OC)c1 | inactive
COc1ccccc1NC(=O)c1oc2ccccc2c1NC(=O)C(C)C | inactive
C#CC(C)(CC)NC(=O)Cn1nnc(-c2ccc(OCc3c(F)cccc3Cl)cc2)n1 (stereo unspecified) | inactive
O=C(CN1CCCCCC1)NCCN1C(=O)S/C(=C\c2ccccc2Cl)C1=O | inactive
CCOC(=O)C1(Cc2ccccc2C)CCCN(C(=O)CN2C(=O)CSC2=O)C1 (stereo unspecified) | inactive
COc1ccc(OC)c(NC(=O)C2CCCN(S(=O)(=O)c3ccc4c(c3)CCCC(=O)N4)C2)c1 (stereo unspecified) | inactive
CC(C)Sc1oc(-c2cccs2)nc1S(=O)(=O)c1ccc(Cl)cc1 | inactive
COc1cccc(N(CC(=O)Nc2cccc(N(C)S(C)(=O)=O)c2)S(C)(=O)=O)c1 | inactive
COc1cccc2cc(C(=O)N3CCN(C(=O)c4ccccc4)CC3)c(=O)oc12 | inactive
COc1ccc(CCN(C(=O)COc2ccccc2)c2nc(-c3ccccc3)cs2)cc1OC | inactive

SMILES | Potency
CC(=O)Nc1c(C)nn(-c2ccccc2)c1N1CCC(C(=O)Nc2cc(Cl)ccc2C)CC1 | inactive
CC(C)CNC(=O)C(=O)Nc1ccc(N(C)C)cc1 | 10.7 µM (active)
O=C1NC(c2ccc(-c3ccccc3[N+](=O)[O-])o2)C(C(=O)c2ccc(Cl)cc2)C(O)(C(F)(F)F)N1 (stereo unspecified) | inactive
COc1ccccc1N1CCN(c2ncnc3onc(-c4ccc(F)cc4)c23)CC1 | inactive
COc1cccc(OC)c1C(=O)Nc1ccc2c(c1)n(C)c(=O)n2C | inactive
COc1ccc(NC(=O)N2CCCC(C(=O)Nc3ccccc3OC)C2)cc1 (stereo unspecified) | inactive
CCCCCCOc1ccc(OC(=O)c2cccnc2)cc1 | inactive
COc1cccc(NC(=O)C2CCN(c3cc(C)nc4c(-c5ccc(Cl)cc5)c(C)nn34)CC2)c1 | inactive
CC(=O)N/N=C/c1cc2c(cc1[N+](=O)[O-])OCO2 | inactive
COc1cc(SC)ccc1C(=O)Nc1cc(C)ccn1 | 1.35 µM (active)
COc1cccc(CNC(=O)CSc2c3c(nc4cc(Cl)ccc24)CCCC3)c1 | inactive
Cn1c(=O)c(C(=O)Nc2ncccn2)c(O)c2ccccc21 | 21.3 µM (active)
COCCCNC(=O)COc1cc(C)c(Cl)c(C)c1 | inactive
CCOC(=O)c1sc(N)c(C#N)c1COC(=O)C1=COCCO1 | inactive
CCOC(=O)c1ccccc1NC(=O)CCc1c(C)nc2c(c1C)c(=O)n(C)c(=O)n2C | inactive
NC1=NC(c2cc(F)cc(F)c2)n2c(nc3ccccc32)N1 (stereo unspecified) | inactive
COc1ccc(OC)c(-c2nc(C(N)=O)c3c(n2)n(-c2ccc4c(c2)OCO4)c(=O)n3C)c1 | inactive
CC(Sc1oc(-c2ccco2)nc1S(=O)(=O)c1ccc(Br)cc1)c1ccccc1 (stereo unspecified) | inactive
COc1ccc(CNC(=O)CNC(=O)c2sc3ccccc3c2Cl)cc1OC | inactive
CCOc1c(Br)cc(/C=C2\C(=O)N(CCC#N)N=C2C)cc1OC | inactive
O=C(O)CCCCCNc1ncnc2ccc(Br)cc12 | inactive
Cc1ccc(NC(=O)c2oc3ccccc3c2C)c([N+](=O)[O-])c1 | inactive

SMILES | Potency
Cc1ccc(Cn2c(SCC(=O)N/N=C/c3ccccc3OCC(=O)O)nc3ccccc32)cc1 | inactive
O=C(NCCc1ccc(F)cc1)c1ccc(S(=O)(=O)N2CCCCC2)cc1 | inactive
Cc1cccc(N(C)C(=O)CS(=O)(=O)c2cccc3nsnc23)c1 | inactive
Cc1cc2nn(-c3ccc(Cl)cc3)nc2cc1NC(=O)C(C)C | 0.379 µM (active)
c1ccc(-n2ncc3c2ncn2c(C4CCCCC4)nnc32)cc1 | inactive
Cc1cccc(NC(=O)CSCC(=O)Nc2nnc(C3CC3)s2)c1 | inactive
Cc1ccc2oc3c(c(=O)c2c1)C(c1ccc([N+](=O)[O-])cc1)N(CCCN1CCOCC1)C3=O (stereo unspecified) | inactive
O=[N+]([O-])c1ccc(F)cc1Oc1nc(-c2cccnc2)nc2ccccc12 | inactive
O=C(CCNC(=O)c1ccc([N+](=O)[O-])cc1)NC1CCCCC1 | inactive
CCCCOC(=O)Nc1nnc(CC(=O)NCc2ccccc2)s1 | inactive
O=C(N/N=C\c1cccnc1)c1cc(-c2ccccc2)nc2c(Cl)cccc12 | inactive
O=C(CC1SC(=Nc2ccccc2)N(Cc2ccccn2)C1=O)Nc1cccc(Cl)c1 (stereo unspecified) | inactive
COc1ccc(NC(=S)SC)cc1OC | inactive
COc1cc(OC)c(OC)cc1/C=C/c1nc2ccccc2c(=O)n1-c1ccc(Br)c(C)c1 | inactive
COc1ccccc1OCc1ccc(C(=O)N2CCN(C)CC2)o1 | inactive
COc1cccc(N(CC(=O)NC2CCCC2)C(=O)CCCC(=O)Nc2ccccn2)c1 | inactive
O=C(COC(=O)c1cc(=O)[nH]c2ccccc12)NCc1cccc(Cl)c1 | inactive
CCCn1ccc2c(OCC(=O)NCc3ccc(F)cc3)cccc2c1=O | inactive
